pKd: −log10 of the molar value.
Test system: EGFR
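Further: kd values determined as follow-up on hits from a single-replicate KINOMEscan panel screen.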

SMILES | pKd
Cl.NC(=O)c1cccc(Nc2nccc(Nc3ccc(Oc4cccc(Cl)c4)c(Cl)c3)n2)c1 [GW659008] | 6.92
Cn1cncc1-c1ccc2ncnc(Nc3ccc(OCc4ccccc4)cc3)c2c1 [GW320571] | 7.31
Cl.O=C(Nc1cccc(-c2nn3ncccc3c2-c2ccnc(Nc3cccnc3)n2)c1)c1c(F)cccc1F [GSK312879] | 7.42

Test system: T1, ERK4
T1 construct: gene MAPK4

SMILES | pKd
O=C(Nc1n[nH]c2nc(-c3nccs3)c(Br)cc12)C1CCCC1 [SB-742609] | < 5.00
CS(=O)(=O)c1ccc(-c2nc3n(c2-c2ccncc2)CCC3)cc1 [SKF-105942] | < 5.00
Cc1cccc(-c2nc(C)cc(Nc3ccncc3)n2)n1 [GSK257997] | < 5.00

Reference: paper PMC5540273 (PLoS ONE, 2017)
